The values that follow come from PubChem BioAssay (NCATS).

Inconclusive results are not listed. Active and inactive are the calls of the source. Unless noted, calls come from the whole dose curve; as a rule, active = well fitted curve in the direction sought with a large enough effect; inconclusive = small, poorly fitted or top-dose-only effect, or another doubt; inactive = no such curve, though single readings can be large; an effect the other way counts as inactive or inconclusive.

In assay [1] the target is Cytochrome P450 3A4 (Homo sapiens) (UniProt P08684). Kind of assay: qHTS Assay for Inhibitors and Substrates of Cytochrome P450 3A4 (AID 884). Note: % is set by controls: 0 for no effect and ±100 for the full control effect; nearly all actives have a fitted effect of over 50% in size. Put shortly:
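20 nM human CYP3A4 with 25 uM Luciferin-PPXE (at KM) in 200 mM KPO4, preincubated 10 min with compound; NADPH regeneration started a 60 min RT reaction. Luciferin detected by luminescence, normalized to 57 uM ketoconazole as full inhibition.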
A general note: Quantitative high-throughput screening tests each substance at several concentrations.

A short description of assay [2]: Confirmation and Secondary Assay for Modulators of Hemoglobin Beta Chain Splicing at IVS2 654 locus (AID 910).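 Note: per-well total GFP intensity by laser scanning cytometry after 2-day treatment; % of control where 0% means no effect.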 The method in brief:
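HeLa cells stably carrying EGFP interrupted by mutant beta-globin IVS2-654 intron (CMV-driven) were treated with compound for 2 days at 37C; corrected splicing was scored as total peak GFP intensity per well (488 nm excitation, 500-520 nm emission).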

Assay [3] is described as follows: Confirmation and Secondary Assay for Modulators of Hemoglobin Beta Chain Splicing at IVS2 705 locus (AID 930).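 Note: HeLa cells stably expressing the EGFP-705 splicing reporter; GFP fluorescence per well restored by corrected splicing of the IVS2-705 intron in EGFP; % of control where 0% means no effect.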 Put shortly:
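Per-well GFP, captured at 1 x 8 µm resolution with 488 nm excitation, served as the read-out for HeLa EGFP-705 cells incubated 2 days with test compound versus DMSO.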

Assay [4] can be described thus: qHTS Assay for Lipid Storage Modulators (AID 1519; calls by dose curve; for activity change, negative = inhibition: % is set by controls: 0 for no effect and ±100 for the full control effect). To be noted: Drosophila S3 cells, BODIPY lipid droplet/cell ratio, laser cytometry, cells loaded with oleic acid; for activity change, negative = inhibition: at 57.5 µM (top of the series). Put shortly:
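Cells seeded at 5,000 per well were treated with compounds over a concentration series and loaded with oleic acid (400 uM, as added). Lipid droplet fluorescence (488 nm excitation, 500-530 nm channel) was read by laser-scanning cytometry and normalized to 20 uM Triacsin C.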

In assay [5] the target is Cytochrome P450 3A4 (Homo sapiens) (UniProt P08684). Kind of assay: qHTS Assay for Activators of Cytochrome P450 3A4 (AID 885). Note: nearly all actives have a fitted effect of over 65% in size. The method in brief: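 Steps: enzyme/substrate mix dispensed; compound added, 10 min RT; NADPH regeneration solution added, 60 min RT; luciferin detection buffer stops reaction; 20 min later luminescence measured.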
Setting [6] is: measured here: cell count channel max response.
Where [7] appears, read: measured here: lipid channel max response.

Chain of Cytochrome P450 3A4 (Homo sapiens) (P08684 whole entry, looked up): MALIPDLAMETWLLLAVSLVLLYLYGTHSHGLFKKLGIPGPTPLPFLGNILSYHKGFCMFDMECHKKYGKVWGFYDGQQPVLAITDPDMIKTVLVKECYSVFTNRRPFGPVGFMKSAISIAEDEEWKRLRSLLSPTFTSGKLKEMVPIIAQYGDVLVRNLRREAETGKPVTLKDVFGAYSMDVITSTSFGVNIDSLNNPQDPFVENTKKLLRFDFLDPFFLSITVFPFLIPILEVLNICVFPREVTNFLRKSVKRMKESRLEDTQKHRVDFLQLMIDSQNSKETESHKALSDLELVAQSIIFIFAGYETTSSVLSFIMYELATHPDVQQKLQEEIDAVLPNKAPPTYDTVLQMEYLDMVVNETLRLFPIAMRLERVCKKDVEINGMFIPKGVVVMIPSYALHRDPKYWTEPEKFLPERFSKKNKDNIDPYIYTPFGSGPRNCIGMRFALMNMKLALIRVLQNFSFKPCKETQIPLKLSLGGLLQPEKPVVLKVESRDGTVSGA

With `COC(=O)/C=C/C(C)=C/C=C/C(C)=C/C=C/C=C(C)/C=C/C=C(C)/C=C/C(=O)O`, the Potency entry in assay [1], in assay [2] and in assay [3] was “inactive” in each case. The activity change, negative = inhibition in assay [4] was 5.02% (inactive). Moreover, the max response in assay [4] (setting [6]) came to 17.2%; in assay [4] (setting [7]), 24.2%.

As to `CC(CCC(=O)O)C1CCC2C3CC[C@H]4CC(O)CC[C@@]4(C)C3C=C[C@]12C` (some centres undefined), the Potency result in assay [1], in assay [2] and in assay [3] was “inactive” throughout. In addition, the activity change, negative = inhibition in assay [4] was 5.52% (inactive). For the same compound, the max response came out at 9.1% in assay [4] (setting [6]) and 18.3% in assay [4] (setting [7]).

As to `COc1ccc2c(c1)CCC1C2CC[C@@]2(C)C(O)CCC12` (some centres undefined), the Potency entry in assay [1] and in assay [3] was “inactive” throughout. Further, the activity change, negative = inhibition in assay [4] was 6.39% (inactive). The values for the max response in assay [4] (setting [6]) and in assay [4] (setting [7]) were 9.55% and 16.1%, respectively.

As for `CC(C1OC(C)(C)C(O)C1O)C1CC[C@@]2(C)C3=CCC4C(C)(C)C(=O)CC[C@]4(C)C3CC[C@@]12C` (some centres undefined), the Potency result in assay [1], in assay [2] and in assay [3] was “inactive” each time. Further, the activity change, negative = inhibition in assay [4] is 5.14% (inactive). Besides, the max response in assay [4] (setting [6]) is -0.971%; in assay [4] (setting [7]) it was 3.6%.

Regarding `CCCCCCCCCCCCCCC(C(=O)O)C(O)(CC(=O)OC)C(=O)O` (centres undefined), the Potency entry in assay [1] and in assay [3] was “inactive” in each case. In addition, the activity change, negative = inhibition in assay [4] is 5.93% (inactive). Moreover, the max response in assay [4] (setting [6]) was determined as 16.5%; in assay [4] (setting [7]), 25.2%.

Regarding `c1ccc2c(c1)CN1CCCC1=N2`, the Potency result in assay [5], in assay [2] and in assay [3] was “inactive” throughout. The activity change, negative = inhibition in assay [4] was 5.8% (inactive). For the same compound, the max response in assay [4] (setting [6]) was determined as 4.77%; in assay [4] (setting [7]), 11.2%.

Consider `COc1c(C(C)C)oc2cc3oc(=O)ccc3cc12`, for which the Potency entry in assay [1], in assay [2] and in assay [3] was “inactive” each time. The activity change, negative = inhibition in assay [4] is 5.54% (inactive). In addition, the max response stood at 15.7% in assay [4] (setting [6]) and 22.2% in assay [4] (setting [7]).

For `COc1cc(O)c(C(=O)/C=C/c2ccccc2)c(OC)c1`, the Potency entry in assay [5], in assay [2] and in assay [3] was “inactive” in each case. Further, the activity change, negative = inhibition in assay [4] is -11.9% (inactive). The max response in assay [4] (setting [6]) was 2.78%; in assay [4] (setting [7]), -7.25%.

For the compound `CC(=O)OC1CC2C(C)(C)C(=O)C3OC3[C@]2(C)C2CC[C@@]3(C)C(c4ccoc4)OC(=O)C4OC43[C@]12C` (some centres undefined), the Potency result in assay [1], in assay [2] and in assay [3] was “inactive” in each case. The activity change, negative = inhibition in assay [4] was -0.845% (inactive). Moreover, the results for the max response in assay [4] (setting [6]) and in assay [4] (setting [7]) were -15.4% and -5.43%, respectively.

For the compound `CC(C)CCCC(C)C1CCC2C3=CC[C@@H]4CC(O)CC[C@@]4(C)C3CC[C@]21C` (some centres undefined), the Potency entry in assay [1], in assay [2] and in assay [3] was “inactive” throughout. Also, the activity change, negative = inhibition in assay [4] is -3.72% (inactive). Moreover, the max response in assay [4] (setting [6]) was determined as 6.46%; in assay [4] (setting [7]) it was 4.39%.

For the compound `CC(=O)OC1CC[C@]2(C)C(CC(OC(C)=O)[C@]3(C)C2CC[C@@]2(C)C(c4ccoc4)OC(=O)C4O[C@]432)C1(C)C` (some centres undefined), the Potency result in assay [1], in assay [2] and in assay [3] was “inactive” each time. Also, in assay [4], the activity change, negative = inhibition was 15.1% (inactive). The max response came out at 12.6% in assay [4] (setting [6]) and 25.6% in assay [4] (setting [7]).

For `CC(=O)OCC1OC(Oc2cc(OC(C)=O)c3c(=O)cc(-c4ccc(OC(C)=O)cc4)oc3c2)[C@@H](OC(C)=O)C(OC(C)=O)C1OC(C)=O` (some centres undefined), the Potency result in assay [5], in assay [2] and in assay [3] was “inactive” throughout. Also, the activity change, negative = inhibition in assay [4] is -3.32% (inactive). The figures for the max response in assay [4] (setting [6]) and in assay [4] (setting [7]) were -1.21% and -5.92%, respectively.

Consider `CC(C)c1c(O)ccc2c1CCC1[C@@](C)(CO)CCC[C@@]21C` (some centres undefined), for which the Potency entry in assay [5] and in assay [2] was “inactive” throughout. The activity change, negative = inhibition in assay [4] was 10.8% (inactive). Moreover, the max response in assay [4] (setting [6]) turned out to be 14.4%; in assay [4] (setting [7]), 26.5%.

Consider `Cc1cc(O)c2c(c1O)C(=O)c1c(O)cc(C)c(O)c1C2=O`, for which the Potency result in assay [1] and in assay [3] was “inactive” each time. The activity change, negative = inhibition in assay [4] was 6.96% (inactive). In addition, the max response in assay [4] (setting [6]) was -16.3%; in assay [4] (setting [7]), -8.79%.

Regarding `CC(=O)OCC1=C(C(=O)O)N2C(=O)C(NC(=O)Cc3cccs3)C2SC1` (centres undefined), the Potency entry in assay [5], in assay [2] and in assay [3] was “inactive” each time. Further, the activity change, negative = inhibition in assay [4] is 9.08% (inactive). Besides, the figures for the max response in assay [4] (setting [6]) and in assay [4] (setting [7]) were 8.85% and 22%, respectively.

As to `COC(=O)CCC(C)C1CCC2C3CC[C@H]4CC(O)CC[C@@]4(C)C3CC(O)[C@]12C` (some centres undefined), the Potency entry in assay [1], in assay [2] and in assay [3] was “inactive” each time. Moreover, in assay [4], the activity change, negative = inhibition is 1.15% (inactive). Also, the max response is -3.87% in assay [4] (setting [6]) and -3.09% in assay [4] (setting [7]).

As to `C=CC1=C(C)/C(=C/c2[nH]c(Cc3[nH]c(/C=C4\NC(=O)C(C)=C4C=C)c(C)c3CCC(=O)O)c(CCC(=O)O)c2C)NC1=O`, the Potency entry in assay [1], in assay [2] and in assay [3] was “inactive” throughout. The activity change, negative = inhibition in assay [4] was -0.375% (inactive). Moreover, the max response in assay [4] (setting [6]) was found to be 3.69%; in assay [4] (setting [7]) it was 3.49%.

Regarding `O=c1c(O)cccc2cc(O)c(O)c(O)c12`, the Potency entry in assay [5] and in assay [2] was “inactive” throughout. For the same compound, in assay [4], the activity change, negative = inhibition was 9.52% (inactive). Also, the max response in assay [4] (setting [6]) is 11.8%; in assay [4] (setting [7]), 24.4%.

On to `CC(C)C1=CC2=CC[C@@H]3[C@](C)(CO)CCC[C@]3(C)C2CC1` (some centres undefined), for which the Potency entry in assay [1], in assay [2] and in assay [3] was “inactive” in each case. Also, the activity change, negative = inhibition in assay [4] was 1.89% (inactive). Further, the max response worked out at 10.4% in assay [4] (setting [6]) and 14.9% in assay [4] (setting [7]).
